Experimental data published in PubChem BioAssay (NCATS).
Records with an inconclusive call do not appear. Calls of active or inactive are those of the source. Calls follow the shape of the dose curve; as a rule, active = well fitted curve in the direction sought with a large enough effect; inconclusive = small, poorly fitted or top-dose-only effect, or another doubt; inactive = no such curve, though single readings can be large; an effect the other way counts as inactive or inconclusive.

Target: Glucagon-like peptide 1 receptor (Homo sapiens) (UniProt P43220)
Assay: qHTS of GLP-1 Receptor Agonists: LOPAC Validation (AID 624148);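 also: higher luminescence signal means agonism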
Details: GLP-1R agonist cell assay; series mostly up to 46.1 µM; activation: at the top concentration
How it was run: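 HEK293 cells stably co-expressing a cAMP-responsive luciferase reporter and a hypersensitive GLP-1R were plated 12 h at 37 °C and exposed to compounds for 4-6 hr at 37 °C, 5% CO2. Luminescence was read 12 min after adding detection reagent.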
Also: 0% is about no effect.

Glucagon-like peptide 1 receptor (Homo sapiens), sequence (P43220 whole entry, looked up): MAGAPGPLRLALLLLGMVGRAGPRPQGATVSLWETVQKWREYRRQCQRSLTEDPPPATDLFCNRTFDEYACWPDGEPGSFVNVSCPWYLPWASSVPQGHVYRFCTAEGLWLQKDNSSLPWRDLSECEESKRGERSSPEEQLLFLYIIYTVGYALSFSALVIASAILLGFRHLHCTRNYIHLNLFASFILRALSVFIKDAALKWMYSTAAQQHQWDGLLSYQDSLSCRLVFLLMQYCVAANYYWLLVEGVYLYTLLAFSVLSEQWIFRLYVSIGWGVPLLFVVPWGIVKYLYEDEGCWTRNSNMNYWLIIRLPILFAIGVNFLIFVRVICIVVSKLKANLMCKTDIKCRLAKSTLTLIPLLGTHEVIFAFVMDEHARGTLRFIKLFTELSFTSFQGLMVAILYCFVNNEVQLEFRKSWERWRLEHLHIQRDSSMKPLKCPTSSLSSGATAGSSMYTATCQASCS

For `CC(COc1ccc(/C=C/c2ccccc2)cc1)[N+](C)(C)C` (centres undefined), which “activation” value is on record?
The value was -1.14% (inactive).

With `c1ccc(-c2ccccn2)nc1` as the compound, how does the “activation” value read?
Its value is 8.64% (inactive).

With `Fc1ccc(C(OCCCc2cnc[nH]2)c2ccc(F)cc2)cc1` as the compound, how does the “activation” value read?
The value was -1.7% (inactive).

With `COc1cc2nc(N3CCN(C(=O)OCc4ccccc4)C(C(=O)NC(C)(C)C)C3)nc(N)c2cc1OC` (centres undefined) as the compound, how does the “activation” value read?
Its value is 13.7% (inactive).

With `O=C(O)CC1CC(c2ccccc2)=NO1` (centres undefined) as the compound, how does the “activation” value read?
Its value is -1.47% (inactive).

Which “activation” value does the source give for `COc1cc(SC)ccc1C(=O)N1CCC(Cc2ccccc2)CC1` here?
The value was 0.89% (inactive).

For `Cc1cc2c(cc1Cl)N(C(=O)Nc1ccc(Oc3cccnc3C)nc1)CC2`, which “activation” value is on record?
The value was -1.12% (inactive).

Which “activation” value does the source give for `NCCNC(=O)c1ncsc1-c1cccc(F)c1` here?
Its value is -1.57% (inactive).

For `Clc1ccc(N2CCN(Cc3cc4ccccn4n3)CC2)cc1`, which “activation” value is on record?
The value was 5.33% (inactive).

For `CCCN(CC1CC1)c1nc(C)nc(Nc2c(Cl)cc(Cl)cc2Cl)c1Cl`, which “activation” value is on record?
The value was -1.87% (inactive).

Which “activation” value does the source give for `O=c1[nH]c2cc([N+](=O)[O-])c([N+](=O)[O-])cc2[nH]c1=O` here?
Its value is -1.31% (inactive).

For `CC(=O)SCC[N+](C)(C)C`, which “activation” value is on record?
The value was -1.38% (inactive).

Which “activation” value does the source give for `Cc1nc2sccn2c(=O)c1CCN1CCC(=C(c2ccccc2)c2ccc(F)cc2)CC1` here?
The value was -1.8% (inactive).

With `CCOC(=O)C1=C(C)NC(C)=C(C(=O)OCC)C1c1c(F)c(F)c(F)c(F)c1F` as the compound, how does the “activation” value read?
Its value is 0.723% (inactive).

For `O=Nc1ccc2oc(=O)ccc2c1`, which “activation” value is on record?
Its value is 0.762% (inactive).

For `CCCCN1CCC(n2c(=O)[nH]c3ccccc32)CC1`, which “activation” value is on record?
Its value is -1.85% (inactive).

Which “activation” value does the source give for `Cc1cc(NC2CCCCC2)nc(-n2nc(C)cc2C)n1` here?
The value was 5.59% (inactive).

For `Nc1ncnc2c1ncn2[C@@H]1O[C@H](COP(=O)(O)CP(=O)(O)OP(=O)(O)O)[C@@H](O)[C@H]1O`, which “activation” value is on record?
Its value is -0.956% (inactive).

For `NC[C@@H]1O[C@H](C23CC4CC(CC(C4)C2)C3)Cc2c1ccc(O)c2O`, which “activation” value is on record?
The value was 11.5% (inactive).

With `COc1cccc(OC)c1OCCNCC1COc2ccccc2O1` (centres undefined) as the compound, how does the “activation” value read?
The value was -1.8% (inactive).

Which “activation” value does the source give for `CCc1c(C(=O)NCCc2ccc(N3CCCCC3)cc2)[nH]c2ccc(Cl)cc12` here?
Its value is -1.55% (inactive).

Which “activation” value does the source give for `COc1ccccc1N1CCN(CCN(C(=O)c2ccc(I)cc2)c2ccccn2)CC1` here?
Its value is 3.8% (inactive).

Which “activation” value does the source give for `CN1CCc2ccccc2Cc2[nH]c3ccccc3c2CC1` here?
The value was -1.85% (inactive).

Which “activation” value does the source give for `CN1CCc2cc(NC(=O)Nc3cccnc3)ccc21` here?
Its value is -0.383% (inactive).

For `OC[C@H]1O[C@@H](n2cnc3c(NC4CCCC4)ncnc32)[C@H](O)[C@@H]1O`, which “activation” value is on record?
The value was 20% (inactive).

Which “activation” value does the source give for `OC[C@H]1O[C@@H](n2cnc3c(Nc4ccccc4)ncnc32)[C@H](O)[C@@H]1O` here?
Its value is 24.5% (inactive).

For `CNCC[C@H](Oc1ccc(C(F)(F)F)cc1)c1ccccc1`, which “activation” value is on record?
The value was -1.59% (inactive).

With `COc1ccccc1CNCCCCCCNCCCCCCCCNCCCCCCNCc1ccccc1OC` as the compound, how does the “activation” value read?
Its value is 4.95% (inactive).

For `Nc1nc(SCc2ccc([N+](=O)[O-])cc2)c2ncn([C@@H]3O[C@H](CO)[C@@H](O)[C@H]3O)c2n1`, which “activation” value is on record?
The value was -1.78% (inactive).

Which “activation” value does the source give for `C[N+](C)(C)CCOP(=O)(O)OP(=O)([O-])OC[C@H]1O[C@@H](n2ccc(N)nc2=O)[C@H](O)[C@@H]1O` here?
The value was 1.03% (inactive).

With `Cc1ccc(O)c(N=Nc2ccccc2)n1` as the compound, how does the “activation” value read?
The value was -0.216% (inactive).

With `O=C1O/C(=C/Br)CCC1c1cccc2ccccc12` (centres undefined) as the compound, how does the “activation” value read?
The value was -1.87% (inactive).

With `CSc1ccccc1N1CCN(CCCCCC(=O)NC2CCCc3ccccc32)CC1` (centres undefined) as the compound, how does the “activation” value read?
The value was 1.54% (inactive).

For `O=C(c1ccc(OCCCc2cnc[nH]2)cc1)C1CC1`, which “activation” value is on record?
Its value is -0.771% (inactive).

With `CC(=O)N[C@H](C(=O)O)C(C)(C)SN=O` as the compound, how does the “activation” value read?
Its value is 0.698% (inactive).

With `Nc1ncnc2c1c(I)cn2[C@@H]1C[C@H](N)[C@@H](O)[C@H]1O` as the compound, how does the “activation” value read?
The value was -1.13% (inactive).

With `O=C(O)c1cc(=O)c2c(Cl)cc(Cl)cc2[nH]1` as the compound, how does the “activation” value read?
The value was -2.06% (inactive).

Test system: not listed separately
Assay: qHTS of Nrf2 Activators: LOPAC Validation (AID 624149)
Details: Nrf2/ARE reporter cell assay; series mostly up to 46.1 µM; activation: at the top concentration
How it was run: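 Cells (AREc32_Fluc) are plated at 1000 per well in OPTI-MEM containing 5% FBS and left overnight. Compounds are pinned in and incubated 24 hr at 37 deg C, and firefly luciferase is detected with Steady-Glo.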

For `CC(COc1ccc(/C=C/c2ccccc2)cc1)[N+](C)(C)C` (centres undefined), which “activation” value is on record?
The value was -1.53% (inactive).

Which “activation” value does the source give for `c1ccc(-c2ccccn2)nc1` here?
Its value is -2.12% (inactive).

Which “activation” value does the source give for `Fc1ccc(C(OCCCc2cnc[nH]2)c2ccc(F)cc2)cc1` here?
The value was -2.24% (inactive).

With `COc1cc2nc(N3CCN(C(=O)OCc4ccccc4)C(C(=O)NC(C)(C)C)C3)nc(N)c2cc1OC` (centres undefined) as the compound, how does the “activation” value read?
Its value is -1.61% (inactive).

With `O=C(O)CC1CC(c2ccccc2)=NO1` (centres undefined) as the compound, how does the “activation” value read?
Its value is -1.7% (inactive).

Which “activation” value does the source give for `COc1cc(SC)ccc1C(=O)N1CCC(Cc2ccccc2)CC1` here?
The value was -1.12% (inactive).

Which “activation” value does the source give for `Cc1cc2c(cc1Cl)N(C(=O)Nc1ccc(Oc3cccnc3C)nc1)CC2` here?
The value was -1.38% (inactive).

With `NCCNC(=O)c1ncsc1-c1cccc(F)c1` as the compound, how does the “activation” value read?
The value was -0.619% (inactive).

With `Clc1ccc(N2CCN(Cc3cc4ccccn4n3)CC2)cc1` as the compound, how does the “activation” value read?
The value was -1.98% (inactive).

For `CCCN(CC1CC1)c1nc(C)nc(Nc2c(Cl)cc(Cl)cc2Cl)c1Cl`, which “activation” value is on record?
The value was -1.79% (inactive).

With `O=c1[nH]c2cc([N+](=O)[O-])c([N+](=O)[O-])cc2[nH]c1=O` as the compound, how does the “activation” value read?
The value was -2.13% (inactive).

Which “activation” value does the source give for `CC(=O)SCC[N+](C)(C)C` here?
Its value is -1.32% (inactive).

For `Cc1nc2sccn2c(=O)c1CCN1CCC(=C(c2ccccc2)c2ccc(F)cc2)CC1`, which “activation” value is on record?
The value was -2.27% (inactive).

For `CCOC(=O)C1=C(C)NC(C)=C(C(=O)OCC)C1c1c(F)c(F)c(F)c(F)c1F`, which “activation” value is on record?
The value was 0.963% (inactive).

Which “activation” value does the source give for `O=Nc1ccc2oc(=O)ccc2c1` here?
Its value is 6.78% (inactive).

With `CCCCN1CCC(n2c(=O)[nH]c3ccccc32)CC1` as the compound, how does the “activation” value read?
Its value is -1.81% (inactive).

Which “activation” value does the source give for `Cc1cc(NC2CCCCC2)nc(-n2nc(C)cc2C)n1` here?
Its value is -1.95% (inactive).

With `Nc1ncnc2c1ncn2[C@@H]1O[C@H](COP(=O)(O)CP(=O)(O)OP(=O)(O)O)[C@@H](O)[C@H]1O` as the compound, how does the “activation” value read?
The value was -2% (inactive).

Which “activation” value does the source give for `NC[C@@H]1O[C@H](C23CC4CC(CC(C4)C2)C3)Cc2c1ccc(O)c2O` here?
Its value is 7.58% (inactive).

Which “activation” value does the source give for `COc1cccc(OC)c1OCCNCC1COc2ccccc2O1` (centres undefined) here?
Its value is -1.53% (inactive).

Which “activation” value does the source give for `CCc1c(C(=O)NCCc2ccc(N3CCCCC3)cc2)[nH]c2ccc(Cl)cc12` here?
The value was -2.54% (inactive).

With `COc1ccccc1N1CCN(CCN(C(=O)c2ccc(I)cc2)c2ccccn2)CC1` as the compound, how does the “activation” value read?
The value was -1.11% (inactive).

For `CN1CCc2ccccc2Cc2[nH]c3ccccc3c2CC1`, which “activation” value is on record?
The value was 8.16% (inactive).

For `CN1CCc2cc(NC(=O)Nc3cccnc3)ccc21`, which “activation” value is on record?
The value was -2.4% (inactive).

With `OC[C@H]1O[C@@H](n2cnc3c(NC4CCCC4)ncnc32)[C@H](O)[C@@H]1O` as the compound, how does the “activation” value read?
The value was -2.27% (inactive).

For `OC[C@H]1O[C@@H](n2cnc3c(Nc4ccccc4)ncnc32)[C@H](O)[C@@H]1O`, which “activation” value is on record?
Its value is -1.64% (inactive).

Which “activation” value does the source give for `CNCC[C@H](Oc1ccc(C(F)(F)F)cc1)c1ccccc1` here?
Its value is 8.22% (inactive).

Which “activation” value does the source give for `COc1ccccc1CNCCCCCCNCCCCCCCCNCCCCCCNCc1ccccc1OC` here?
Its value is 4.76% (inactive).

With `Nc1nc(SCc2ccc([N+](=O)[O-])cc2)c2ncn([C@@H]3O[C@H](CO)[C@@H](O)[C@H]3O)c2n1` as the compound, how does the “activation” value read?
The value was 0.871% (inactive).

For `C[N+](C)(C)CCOP(=O)(O)OP(=O)([O-])OC[C@H]1O[C@@H](n2ccc(N)nc2=O)[C@H](O)[C@@H]1O`, which “activation” value is on record?
The value was -0.42% (inactive).

Which “activation” value does the source give for `Cc1ccc(O)c(N=Nc2ccccc2)n1` here?
The value was 10.4% (inactive).

With `O=C1O/C(=C/Br)CCC1c1cccc2ccccc12` (centres undefined) as the compound, how does the “activation” value read?
The value was 7.08% (inactive).

With `CSc1ccccc1N1CCN(CCCCCC(=O)NC2CCCc3ccccc32)CC1` (centres undefined) as the compound, how does the “activation” value read?
The value was -1.91% (inactive).

For `O=C(c1ccc(OCCCc2cnc[nH]2)cc1)C1CC1`, which “activation” value is on record?
Its value is -2.21% (inactive).

Which “activation” value does the source give for `CC(=O)N[C@H](C(=O)O)C(C)(C)SN=O` here?
Its value is 9.28% (inactive).

With `Nc1ncnc2c1c(I)cn2[C@@H]1C[C@H](N)[C@@H](O)[C@H]1O` as the compound, how does the “activation” value read?
The value was -1.84% (inactive).

With `O=C(O)c1cc(=O)c2c(Cl)cc(Cl)cc2[nH]1` as the compound, how does the “activation” value read?
The value was -1.93% (inactive).
